Hits are enriched below; roughly 11% of the tested compounds scored in any of these assays.
VDR inhibitor – inhibitors of human vitamin D receptor; P11473; VDR-SRC2-3 peptide fluorescence polarization, 2 h; Potency, µM, without a hit: max response, negative = inhibition, most hits filed as inhibitors; 400,000 tested, 0.93% active; AID 504847; also: % is scaled to controls: 0 for no effect and ±100 for the full control effect
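Reagent solutions, kept cold and dark, are dispensed first; compounds are then pinned in at 23 nl, plates briefly spun, and incubated 2 h at ambient temperature. Inhibition of VDR–SRC2-3 peptide binding is read by fluorescence polarization.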
BAZ2B inh – blocks human BAZ2B. 360,000 tested, 4.4% active. AlphaScreen BAZ2B-H3K14Ac peptide displacement. Potency, µM (top dose mostly 114 µM), without a hit: top-dose activity change, negative = inhibition, hits mostly inhibitors; also: % is scaled to controls: 0 for no effect and ±100 for the full control effect; nearly all actives have a fitted effect of over 60% in size
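Inhibition is scored as reduced AlphaScreen emission. The BAZ2B/b-H3(5-23)K14Ac complex (50 nM each) in PBS pH 7.4, 0.01% Tween-20 meets compound (up to 110 uM) for 30 min at RT before bead addition.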
JMJD2A Tudor – JMJD2A Tudor domain (human) inhibition. O75164. 390,000 tested, 4.4% active. AlphaScreen JMJD2A-Tudor / H3K4me3 peptide binding. AID 504339. Potency, µM (highest dose often 114 µM), for inactives: top-dose activity change, negative = inhibition, actives largely listed as inhibitors; also: % is scaled to controls: 0 for no effect and ±100 for the full control effect; nearly all actives have a fitted effect of over 50% in size
G9a inh – inhibitors of human histone lysine methyltransferase G9a | G9a H3K9 monomethylation, AlphaScreen, 2 h | Potency, µM (doses to about 102 µM), for the others: at the highest dose activity, negative = inhibition, hits mostly inhibitors | AID 504332 | 350,000 tested, 8.8% active | Q96KQ7; also: % is scaled to controls: 0 for no effect and ±100 for the full control effect; nearly all actives have a fitted effect of over 75% in size
Target sequence (Q96KQ7 913-1193 limits assumed): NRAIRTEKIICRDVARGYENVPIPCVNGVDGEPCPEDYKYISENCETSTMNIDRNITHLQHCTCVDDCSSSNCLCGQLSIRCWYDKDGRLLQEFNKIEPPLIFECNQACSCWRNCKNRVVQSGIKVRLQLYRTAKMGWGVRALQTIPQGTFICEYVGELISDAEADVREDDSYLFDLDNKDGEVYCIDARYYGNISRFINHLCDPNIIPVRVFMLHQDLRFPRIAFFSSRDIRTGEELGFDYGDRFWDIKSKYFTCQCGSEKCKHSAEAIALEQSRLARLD
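Compounds were preincubated with 20 nM G9a for 15 min, after which biotinylated H3K9 peptide (500 nM) and SAM (20 uM) started a 2 h room-temperature reaction. Monomethylated product was quantified by antibody-based AlphaScreen chemiluminescence.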
PLK1 PBD inh – PLK1 (human) polo-box domain binding inhibition; P53350; Plk1 PBD binding of FITC phosphopeptide, fluorescence polarization; Potency, µM, for inactives: max response, negative = inhibition, hits mostly inhibitors; 360,000 tested, 2.8% active; also: series mostly up to about 57 µM; % is scaled to controls: 0 for no effect and ±100 for the full control effect; nearly all actives have a fitted effect of over 65% in size
HP1b chromo inh – blocks HP1-beta chromodomain binding to methylated histone tails | AID 540317 | Potency, µM (titrated, usually from 114 µM), for the others: at the top dose activity change, negative = inhibition, hits mostly inhibitors | P83916 | 390,000 tested, 0.56% active | AlphaScreen HP1-beta / biotin-H3K9me3 peptide binding; also: nearly all actives have a fitted effect of over 70% in size
Target sequence (P83916 whole entry, looked up): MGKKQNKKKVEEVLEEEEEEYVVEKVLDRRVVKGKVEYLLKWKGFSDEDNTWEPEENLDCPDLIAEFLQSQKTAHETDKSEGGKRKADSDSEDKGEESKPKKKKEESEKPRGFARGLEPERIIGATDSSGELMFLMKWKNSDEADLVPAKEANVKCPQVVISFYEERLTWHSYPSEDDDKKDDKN
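HP1-beta protein (50 nM final) preincubated 30 min at room temperature with biotinylated H3(1-18)K9me3 peptide (50 nM) in PBS pH 7.4, 0.01% Tween-20, then compound added for 30 min. AlphaScreen streptavidin donor/nickel chelate acceptor beads (10 ug/mL final), 30 min dark, luminescence read.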
Numbers without * were called inactive; ? = inconclusive; . = no result shown; [ ] = another dose, or the depositor's remark. Calls follow the shape of the dose curve; as a rule, active = well fitted curve in the direction sought with a large enough effect; inconclusive = small, poorly fitted or top-dose-only effect, or another doubt; inactive = no such curve, though single readings can be large; an effect the other way counts as inactive or inconclusive. Potency is read from the fitted curve at half-maximal effect.

SMILES	VDR inhibitor	BAZ2B inh	JMJD2A Tudor	G9a inh	PLK1 PBD inh	HP1b chromo inh
CCOC(=O)c1c(N)sc(C(O)(C(F)(F)F)C(F)(F)F)c1-c1ccccc1	?	-1%	?	-2%	27µM*	?
CCOc1ccc2c(c1)sc(N)[n+]2Cc1cc(C)cc2cccnc12	-7%	-12%	?	?	-7%	-10%
COc1ccccc1NC(C)=O	-3%	.	-8%[11.4 µM]	7%[59 µM]	-14%	-1%
CCC1=C(c2ccc(C)cc2)S(=O)(=O)N=C1N1CCC(C(=O)NCc2ccc(N(C)C)cc2)CC1	3%	?	?	13µM*	.	-21%
O=C(c1ccco1)C(O)c1ccco1 (stereo not given)	-9%	-13%	-10%	50µM*	?	22%
CC1(C(=O)NCCc2ccccc2)Cc2c(-c3ccccc3)ccnc2O1 (stereo not given)	.	.	.	.	-9%	.
OC1CN=C2C=CC=CN2C1 (stereo not given)	3%	-15%	-14%	0%[59 µM]	-5%	29%
O=C(COc1ccccc1)Nc1ccc(S(=O)(=O)N2CCCCCC2)cc1	-1%	3%	-4%	-5%[12.7 µM]	-3%	15%
CCOc1ccc(C(=O)OCC(=O)N2CCCC2)cc1	10%	3%	3%	37%	0%	20%
COc1ccc(-c2c(C)[nH]n3c(=O)c(Cc4ccccc4)c(C)nc23)cc1	1%	-6%	-6%	?	-4%	35%
C/C(=N\NC(=S)Nc1ccccc1C)C1Cc2ccccc2C(=O)O1 (stereo not given)	-4%	-26%	-31%	50µM*	-15%	11%
NC(C(=O)O)C1ON=C(Cl)C1O (stereo not given)	-14%	.	79µM*	.	0%	44%
CCc1ccc(C(=O)c2cn(CC(=O)Nc3ccc4c(c3)OCO4)c3ccc(CC)cc3c2=O)cc1	4%	79µM*	-19%	?	.	47%
COC(=O)C(C)Sc1ncnc2c1nnn2-c1ccc(F)cc1 (stereo not given)	-20%	10%	16%	43%	-8%	120%
COc1ccccc1NC1=C(NC(C)=O)C(=O)c2ccccc2C1=O	-28%	?	?	7.9µM*	?	50µM*
Cc1ccccc1CSc1ncc(CO)n1Cc1ccc(F)cc1	3%	?	-21%	4%[59 µM]	.	7%[57 µM]
COc1ccccc1NC(=O)C1=C(C)Nc2nc(SCc3cccc(F)c3)nn2C1c1ccc(C(=O)O)cc1 (stereo not given)	-6%	50µM*	-17%	8%[12.7 µM]	.	30%
C#CCNC(=O)C[C@@H]1C[C@@]2(C(=O)OCC)CCCC=C2N(Cc2cccc3ccccc23)C1=O	.	.	.	.	1%	.
O=C1NN(c2ccc(Cl)c(Cl)c2)C(=O)/C1=C/c1cccc(OC(=O)c2cccs2)c1	.	50µM*	.	?	.	.
COc1ccc(C(=O)NCC(O)COc2ccc(C(C)(C)C)cc2)cc1[N+](=O)[O-] (stereo not given)	.	-29%	.	17%[59 µM]	.	.
O=C(O)c1cccc(NC(=O)c2cn(-c3ccccc3)nc2-c2cc3ccccc3o2)c1	-2%	50µM*	-28%	5%[59 µM]	?	-2%
Cc1cc(Cl)c(OCCOCCN2CCC(C)CC2)c(Br)c1	-17%	?	7.9µM*	?	2%	-20%
COc1cc2c(cc1OC)C1O[C@](CCCCN3C(=O)c4ccccc4C3=O)(C2)OC2=C1C(=O)CC(C)(C)C2	.	?	.	-126%[2.33 µM]	.	.
CC(=O)Nc1ccc(N2C(=O)CC(Sc3nc4ccccc4s3)C2=O)cc1 (stereo not given)	13%	-32%	-17%	28µM*	-9%	35%
COc1ccc(-c2sc(Nc3ccccc3)n[n+]2-c2ccccc2)cc1Br	2%	50µM*	79µM*	-48%[12.7 µM]	?	2%
SMILES	VDR inhibitor	BAZ2B inh	JMJD2A Tudor	G9a inh	PLK1 PBD inh	HP1b chromo inh
O=C(Nc1cccc(OC(F)(F)F)c1)c1ccc(Br)o1	-5%	8%	-4%	-2%[59 µM]	-3%	20%
Cc1nc(-c2ccc(S(=O)(=O)Oc3ccccc3Cl)s2)cs1	8%	24%	68%	35%	-10%	70%
Cc1cc(C)c(C#N)c(SCc2nnc(-c3ccccc3)o2)n1	-13%	21%	1%	-9%[59 µM]	-15%	39%
CC(=O)Nc1sc(C)c(C)c1C(=O)OC(C)C	-5%	-24%	?	-8%[59 µM]	27µM*	?
CCOc1ccc(N2C(=O)c3cccnc3C2Nc2ccc(OC)cc2)cc1 (stereo not given)	-13%	-10%	-32%	-11%[59 µM]	-15%	-12%
CN(C)CCN(C(=O)c1ccc(S(=O)(=O)N(C)C)cc1)c1nc2cc3c(cc2s1)OCCO3	-5%	.	-15%	56µM*	?	10%
O=S(=O)(c1ccccc1)C(Br)S(=O)(=O)c1ccccc1	.	.	.	.	-8%	.
COc1cccc(/C=N/n2c(N)c(S(=O)(=O)c3cccs3)c3nc4ccccc4nc32)c1	1%	-4%	11%	9%[0.0925 µM]	-1%	38%
Cc1nc(-c2ccccc2)sc1-c1n[nH]c(=S)n1C	-2%	79µM*	10µM*	3.5µM*	-2%	12%
CCCC(c1nnnn1Cc1ccc(F)cc1)N1CCN(C2CCCCC2)CC1 (stereo not given)	-4%	?	-13%	?	1%	29%
Cc1nn(C)cc1/C=N/NC(=S)Nc1ccccc1	89µM*	-34%	?	?	12µM*	-28%
Cc1ccc(S(=O)(=O)N2CCN(C(=O)c3sccc3C)CC2)cc1	-2%	?	-4%	?	-27%	19%
C=CCc1cc(Cl)ccc1OCCNCCN1CCOCC1	6%	32µM*	7.9µM*	10µM*	-12%	?
COc1ccc(C2=NN(C(=O)CSc3nnc(C)n3C)C(c3ccco3)C2)cc1 (stereo not given)	13%	-5%	-21%	50µM*	-5%	25%

From PubChem
